Results published in the supplement of paper PMC10849652.
Targets with a hit are over-represented here; the source holds about 7,900 in all. About 0.6% of all pairs of compound and target were hits.

What follows are targets tested with C1=CC2=C(C=CC(=C2)/C=C\3/C(=O)NC(=NCC4=CC=CS4)S3)N=C1 (assay: log2 fold change, soluble protein after heating vs DMSO (PISA); higher = thermal stabilisation; K562 cells, 10 uM, 30 min; active = over 0.2 and 3.5 SD of the protein, either way, in both replicates (recomputed)).
In short: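 Values are thermal stability changes relative to control samples and are taken from duplicates. They are stated as log2 fold changes. Before quantification by TMTpro 16plex LC-MS/MS with equalised channel sums, K562 cells at 2×10^6 cells/mL were treated with 10 μM compound for 30 min, heated in aliquots for 3 min across 48°C-58°C, pooled, extracted in PBS with 0.5% NP-40 at 4°C, and centrifuged at 21,000xg for 90 min to give the soluble supernatant.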

Chain of UniProt Q15173 (Q15173 whole entry, looked up): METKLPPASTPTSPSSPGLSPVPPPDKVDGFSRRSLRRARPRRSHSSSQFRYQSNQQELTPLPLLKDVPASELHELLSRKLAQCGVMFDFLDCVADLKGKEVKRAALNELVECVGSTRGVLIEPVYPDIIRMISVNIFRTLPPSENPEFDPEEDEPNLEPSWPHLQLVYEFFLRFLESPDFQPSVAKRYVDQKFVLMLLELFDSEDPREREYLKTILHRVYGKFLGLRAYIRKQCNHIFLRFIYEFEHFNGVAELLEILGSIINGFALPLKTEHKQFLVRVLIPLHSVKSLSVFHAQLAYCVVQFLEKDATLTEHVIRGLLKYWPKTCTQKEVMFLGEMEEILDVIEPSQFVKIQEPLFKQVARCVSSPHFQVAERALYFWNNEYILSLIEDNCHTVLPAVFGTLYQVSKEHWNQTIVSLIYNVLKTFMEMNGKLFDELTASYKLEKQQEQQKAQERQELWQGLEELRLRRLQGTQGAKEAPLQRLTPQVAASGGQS
Chain of UniProt Q7Z3K3 (Q7Z3K3 whole entry, looked up): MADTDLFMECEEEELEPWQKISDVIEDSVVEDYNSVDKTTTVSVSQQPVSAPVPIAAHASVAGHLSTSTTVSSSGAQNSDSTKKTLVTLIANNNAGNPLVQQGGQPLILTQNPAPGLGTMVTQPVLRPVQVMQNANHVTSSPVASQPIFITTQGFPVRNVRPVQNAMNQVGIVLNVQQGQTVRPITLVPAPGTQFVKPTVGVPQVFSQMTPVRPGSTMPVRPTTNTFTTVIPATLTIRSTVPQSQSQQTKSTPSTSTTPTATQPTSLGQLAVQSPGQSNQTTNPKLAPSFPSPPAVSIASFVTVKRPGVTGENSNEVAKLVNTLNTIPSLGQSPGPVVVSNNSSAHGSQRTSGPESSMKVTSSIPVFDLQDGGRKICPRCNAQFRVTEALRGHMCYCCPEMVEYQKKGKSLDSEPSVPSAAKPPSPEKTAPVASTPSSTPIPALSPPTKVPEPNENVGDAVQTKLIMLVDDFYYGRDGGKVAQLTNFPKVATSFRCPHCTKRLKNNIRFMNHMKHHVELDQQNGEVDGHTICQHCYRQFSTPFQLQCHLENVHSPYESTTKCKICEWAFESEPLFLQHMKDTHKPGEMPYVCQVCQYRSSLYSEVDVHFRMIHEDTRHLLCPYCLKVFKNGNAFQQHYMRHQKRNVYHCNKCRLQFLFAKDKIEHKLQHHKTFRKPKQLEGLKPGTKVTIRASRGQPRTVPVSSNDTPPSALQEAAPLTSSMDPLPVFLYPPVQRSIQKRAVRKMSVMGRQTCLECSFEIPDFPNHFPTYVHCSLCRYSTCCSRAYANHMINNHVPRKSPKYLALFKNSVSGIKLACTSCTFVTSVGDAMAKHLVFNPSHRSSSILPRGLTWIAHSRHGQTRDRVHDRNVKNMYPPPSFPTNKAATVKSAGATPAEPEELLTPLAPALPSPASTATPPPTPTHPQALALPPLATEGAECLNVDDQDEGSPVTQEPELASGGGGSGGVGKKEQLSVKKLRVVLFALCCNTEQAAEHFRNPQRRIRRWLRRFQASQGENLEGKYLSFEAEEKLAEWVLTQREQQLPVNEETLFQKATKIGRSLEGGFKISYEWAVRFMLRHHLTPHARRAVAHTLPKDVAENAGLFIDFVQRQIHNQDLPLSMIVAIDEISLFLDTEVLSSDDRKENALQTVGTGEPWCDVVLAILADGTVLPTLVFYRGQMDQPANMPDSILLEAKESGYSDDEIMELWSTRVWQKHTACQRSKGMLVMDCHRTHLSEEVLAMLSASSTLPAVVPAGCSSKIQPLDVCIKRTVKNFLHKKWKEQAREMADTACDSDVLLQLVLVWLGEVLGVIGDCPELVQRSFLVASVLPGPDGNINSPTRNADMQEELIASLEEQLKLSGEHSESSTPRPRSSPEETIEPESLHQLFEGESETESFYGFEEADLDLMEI
Chain of UniProt Q9UHX1 (Q9UHX1 whole entry, looked up): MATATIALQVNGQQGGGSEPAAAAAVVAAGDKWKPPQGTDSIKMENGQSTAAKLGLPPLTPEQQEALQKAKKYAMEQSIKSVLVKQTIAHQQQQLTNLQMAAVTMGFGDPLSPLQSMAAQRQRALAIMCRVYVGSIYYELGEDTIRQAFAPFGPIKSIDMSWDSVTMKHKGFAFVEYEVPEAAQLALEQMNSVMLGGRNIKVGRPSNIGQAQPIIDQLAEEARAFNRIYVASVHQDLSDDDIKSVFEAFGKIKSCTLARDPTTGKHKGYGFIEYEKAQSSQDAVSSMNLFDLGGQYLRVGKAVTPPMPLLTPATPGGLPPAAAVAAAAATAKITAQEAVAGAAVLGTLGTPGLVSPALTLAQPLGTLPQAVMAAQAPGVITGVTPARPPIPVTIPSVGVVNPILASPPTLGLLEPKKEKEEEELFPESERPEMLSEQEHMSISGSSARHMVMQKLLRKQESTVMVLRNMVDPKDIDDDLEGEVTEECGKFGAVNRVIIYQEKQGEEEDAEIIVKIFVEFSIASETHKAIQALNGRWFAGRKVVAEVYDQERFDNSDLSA
Chain of UniProt Q8TCG2 (Q8TCG2 whole entry, looked up): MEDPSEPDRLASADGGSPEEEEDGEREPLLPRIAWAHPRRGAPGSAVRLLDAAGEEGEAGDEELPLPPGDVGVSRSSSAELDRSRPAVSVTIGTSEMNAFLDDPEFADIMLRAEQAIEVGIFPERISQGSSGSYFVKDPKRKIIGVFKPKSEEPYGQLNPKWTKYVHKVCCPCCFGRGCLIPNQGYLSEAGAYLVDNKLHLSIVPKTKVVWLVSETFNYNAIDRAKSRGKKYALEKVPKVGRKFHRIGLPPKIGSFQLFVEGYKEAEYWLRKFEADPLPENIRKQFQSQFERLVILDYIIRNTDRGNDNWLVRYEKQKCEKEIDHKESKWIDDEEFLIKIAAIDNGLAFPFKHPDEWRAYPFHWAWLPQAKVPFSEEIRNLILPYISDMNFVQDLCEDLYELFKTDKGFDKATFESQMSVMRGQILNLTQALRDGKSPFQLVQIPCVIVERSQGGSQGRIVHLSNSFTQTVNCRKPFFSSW
Chain of UniProt Q14289 (Q14289 whole entry, looked up): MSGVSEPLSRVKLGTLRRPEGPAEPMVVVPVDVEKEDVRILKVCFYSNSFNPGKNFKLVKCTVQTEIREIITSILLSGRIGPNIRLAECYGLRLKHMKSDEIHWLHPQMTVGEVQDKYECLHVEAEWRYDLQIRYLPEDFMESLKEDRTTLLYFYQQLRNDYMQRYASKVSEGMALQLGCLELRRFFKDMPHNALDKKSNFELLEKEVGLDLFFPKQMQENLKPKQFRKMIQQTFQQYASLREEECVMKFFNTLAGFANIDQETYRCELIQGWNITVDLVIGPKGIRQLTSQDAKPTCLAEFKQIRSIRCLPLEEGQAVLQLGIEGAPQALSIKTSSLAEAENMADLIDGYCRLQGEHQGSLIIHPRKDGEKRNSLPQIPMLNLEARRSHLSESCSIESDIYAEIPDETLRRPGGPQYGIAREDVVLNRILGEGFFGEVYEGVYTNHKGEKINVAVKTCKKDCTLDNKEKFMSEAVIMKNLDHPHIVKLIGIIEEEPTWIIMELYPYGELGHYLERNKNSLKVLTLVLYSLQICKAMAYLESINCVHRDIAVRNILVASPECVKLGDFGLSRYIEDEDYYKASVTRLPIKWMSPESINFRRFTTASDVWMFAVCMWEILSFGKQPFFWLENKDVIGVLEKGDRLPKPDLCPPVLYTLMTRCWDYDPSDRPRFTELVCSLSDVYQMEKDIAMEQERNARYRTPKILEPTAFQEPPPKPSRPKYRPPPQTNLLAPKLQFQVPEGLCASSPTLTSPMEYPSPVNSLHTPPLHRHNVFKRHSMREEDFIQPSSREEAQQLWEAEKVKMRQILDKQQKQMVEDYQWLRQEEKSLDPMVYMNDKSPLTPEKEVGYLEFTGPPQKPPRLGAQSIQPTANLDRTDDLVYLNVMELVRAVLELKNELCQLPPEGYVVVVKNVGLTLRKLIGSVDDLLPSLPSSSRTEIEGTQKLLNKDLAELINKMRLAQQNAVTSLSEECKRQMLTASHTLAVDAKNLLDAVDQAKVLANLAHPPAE
Chain of UniProt P07205 (P07205 whole entry, looked up): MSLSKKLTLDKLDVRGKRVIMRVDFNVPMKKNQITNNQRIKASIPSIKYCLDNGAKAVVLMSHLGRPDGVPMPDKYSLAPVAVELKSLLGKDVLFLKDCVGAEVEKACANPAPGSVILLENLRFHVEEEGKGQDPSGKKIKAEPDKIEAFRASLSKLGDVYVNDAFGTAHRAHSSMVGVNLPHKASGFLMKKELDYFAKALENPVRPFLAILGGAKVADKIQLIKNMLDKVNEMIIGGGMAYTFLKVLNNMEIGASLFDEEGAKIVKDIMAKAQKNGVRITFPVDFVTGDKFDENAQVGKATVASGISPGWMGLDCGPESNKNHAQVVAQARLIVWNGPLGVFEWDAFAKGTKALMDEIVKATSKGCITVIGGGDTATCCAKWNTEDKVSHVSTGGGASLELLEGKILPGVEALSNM
Chain of UniProt P14618 (P14618 whole entry, looked up): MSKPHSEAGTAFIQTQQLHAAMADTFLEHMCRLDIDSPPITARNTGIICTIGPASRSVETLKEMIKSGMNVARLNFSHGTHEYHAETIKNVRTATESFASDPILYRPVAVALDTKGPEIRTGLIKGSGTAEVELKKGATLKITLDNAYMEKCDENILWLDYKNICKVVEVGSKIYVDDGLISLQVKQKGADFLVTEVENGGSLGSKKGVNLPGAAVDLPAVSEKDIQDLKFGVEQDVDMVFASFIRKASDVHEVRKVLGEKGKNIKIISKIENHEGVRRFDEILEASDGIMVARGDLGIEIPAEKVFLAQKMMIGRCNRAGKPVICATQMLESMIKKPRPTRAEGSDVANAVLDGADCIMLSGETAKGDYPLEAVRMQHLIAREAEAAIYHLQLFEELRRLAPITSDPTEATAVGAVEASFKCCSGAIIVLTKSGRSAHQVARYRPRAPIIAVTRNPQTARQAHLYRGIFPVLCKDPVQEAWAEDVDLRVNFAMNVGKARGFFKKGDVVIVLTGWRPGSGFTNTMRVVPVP

log2 fold change, inactive:
PI4K2B (UniProt Q8TCG2) 0.004, PCF11 (UniProt O94913) -0.082, PRKD3 (UniProt O94806) -0.197, PUM1 (UniProt Q14671) -0.034, PTK2B (UniProt Q14289) 0.048, PSD3 (UniProt Q9NYI0) 0.1, POGZ (UniProt Q7Z3K3) -0.172, PSMA3 (UniProt H0YJ03) 0.095, PKM isoform 2 (UniProt P14618) -0.005, PGK2 (UniProt P07205) 0.152, PNPLA4 (UniProt P41247) -0.148, PEX5 isoform 4 (UniProt P50542) 0.048, PRR14L (UniProt Q5THK1) 0.16, PPP2R5B (UniProt Q15173) -0.003, PUF60 isoform 2 (UniProt Q9UHX1) -0.242
